Bioassay records: PubChem, ICCB-Longwood Screening Facility, Harvard Medical School
Only some compounds are listed: those with a hit (about 1.5% of all), similar ones and a draw of the others.
Polio RdRp inh – inhibitors of poliovirus RNA polymerase binding and polymerization. poliovirus polymerase elongation, fluorescence polarization; active compounds read low. % elongation, % (compound at 16.7 µg/mL). 0.66% of 150,000 active. AID 588519; in the data active = % elongation below about 90%
Target sequence (P03300 1749-2209 limits assumed): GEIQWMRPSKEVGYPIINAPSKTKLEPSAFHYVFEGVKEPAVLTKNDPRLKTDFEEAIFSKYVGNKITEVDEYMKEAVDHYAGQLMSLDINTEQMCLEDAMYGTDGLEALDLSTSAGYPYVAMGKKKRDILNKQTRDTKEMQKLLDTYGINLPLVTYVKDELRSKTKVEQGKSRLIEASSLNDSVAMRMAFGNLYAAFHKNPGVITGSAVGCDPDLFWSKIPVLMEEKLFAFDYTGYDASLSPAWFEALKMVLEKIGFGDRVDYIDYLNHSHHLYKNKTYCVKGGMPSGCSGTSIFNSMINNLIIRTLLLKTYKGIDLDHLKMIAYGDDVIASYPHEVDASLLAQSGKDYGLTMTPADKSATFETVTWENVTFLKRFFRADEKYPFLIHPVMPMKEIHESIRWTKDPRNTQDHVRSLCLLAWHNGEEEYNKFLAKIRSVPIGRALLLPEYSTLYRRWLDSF
MbtI inh – inhibitors of Mycobacterium tuberculosis siderophore enzyme MbtI; purified MbtI enzyme, fluorescence intensity read-out; inhibition, % (test concentration not listed); 0.89% of 100,000 active; in the data active = inhibition mostly above about 56%, no sharp cut-off; inactive = mostly below about 77%
MenB inh – Mtb MenB enzyme inhibition. inhibition, % (concentration not given with the values). P9WNP5. 0.43% of 100,000 active. AID 540299. MenB enzyme assay, absorbance read-out; in the data active = inhibition above about 21%, passing the limit was not always enough
Active calls of the source: *; . = no result given.

SMILES | Polio RdRp inh | MbtI inh | MenB inh
Cc1ccc(CNC(=O)Nc2cn(CC(C)C)c(=O)c3ccccc23)cc1 | 28.0* | . | .
CCN1C(=O)N/C(=C/c2ccc(OCc3ccc(C(=O)O)cc3)cc2)C1=O | 102.0 | -0.1 | -2.1
Cc1ccc(S(=O)(=O)NC(=O)Oc2cccc3cccnc23)cc1 | 100.0 | -0.2 | -21.0
O=C1Nc2ccccc2/C1=N\N=C\c1ccccc1 | 98.0 | 13.8 | -55.8
Cc1cccc(C(=O)c2c(N3CCOCC3)[nH]c(=O)c3ccccc23)c1 | 68.0* | 0.3 | -25.3
O=C(NCc1ccco1)C(Sc1ccccc1)c1ccccc1 (stereo not given) | 102.0 | -5.2 | 32.7*
O=C(COc1ccccc1-c1nc(-c2ccccc2)no1)Nc1cccc([N+](=O)[O-])c1 | 111.0 | . | .
Cc1ccc(C)c(S(=O)(=O)Nc2cc(Cl)c3oc(=O)sc3c2)c1 | 90.0 | 62.0* | -56.1
S=c1[nH]nc(Cc2cccc3ccccc23)o1 | 103.0 | . | -34.3
N#Cc1ccc(-c2cccc(Cl)c2Cl)o1 | 103.0 | 20.6 | -35.8
Cc1ccc(C)n1-c1ccsc1C(=O)O | 48.0* | -22.3 | -12.4
OC(COCC1CC=CCC1)CN(Cc1ccccc1)Cc1ccccc1 (stereo not given) | 86.0* | . | -23.8
Cc1ccc(NC(=S)Nc2ccc3nc(-c4ccco4)c(-c4ccco4)nc3c2)cc1 | 99.0 | 43.6 | -32.0
COC(=O)C1C(=O)C(C(=O)c2ccccc2)C(=O)CC1(C)C (stereo not given) | 99.0 | -4.3 | 8.6
CCc1ccc(NCc2c(C(=O)O)cnn2-c2ccccc2)cc1 | 102.0 | -3.8 | -7.7
Cc1nc2sccn2c1-c1csc(Nc2cccc(Cl)c2C)n1 | 99.0 | 70.2* | -10.5
COc1ccc(CCNC2=CC(=O)OC23CCCCC3)cc1OC | 72.0* | . | 3.1
O=C(NCc1ccco1)C(=S)NCc1ccccc1 | 99.0 | 68.4* | -6.6
Cc1ccc(C(=O)NCC(c2ccco2)N2CCCC2)cc1 (stereo not given) | 101.0 | -7.2 | 7.7
N#CCn1c(Cc2ccccc2)nc2ccccc2c1=O | 101.0 | 13.9 | 47.9*
O=C(Nc1nonc1-c1ccc(Br)cc1)c1ccco1 | 107.0 | . | .
CC(C)Sc1n[nH]c(=S)s1 | 88.0* | 97.8* | -104.2
Cc1ccc(S(=O)(=O)c2nc(S(C)(=O)=O)sc2N2CCCC2)cc1 | 104.0 | -8.4 | -18.3
O=C1CNC(=O)N1Cc1ccc(F)cc1 | 99.0 | 1.5 | 34.3*
COc1ccc(C(c2ccc3cccnc3c2O)N2CCOCC2)cc1 (stereo not given) | 102.0 | 98.2* | -64.3
SMILES | Polio RdRp inh | MbtI inh | MenB inh
NC(=S)Nc1ccc(C(=O)O)cc1 | 81.0* | 92.2 | -79.2
COC(=O)c1ccc(OCC#N)cc1 | 98.0 | 0.2 | .
CN(CC(=O)N1CCCC1=O)Cc1ccccc1 | 105.0 | -5.1 | -59.3
c1ccc2[nH]c(SN3CCCCC3)nc2c1 | 100.0 | 96.8* | -8.0
COC(CNC(=O)c1ccc2c(c1)N(Cc1cccc(Cl)c1)C(=O)c1ccccc1S2=O)OC (stereo not given) | 102.0 | 12.9 | -7.8
CN(C)c1ccc(NC(=O)Cn2c(SCc3ccccc3F)nc3cccnc32)cc1 | 19.0* | . | .
CC(C)Cn1cc(NC(=O)NCc2ccccc2)c2ccccc2c1=O | 12.0* | . | .
CSc1ncc(F)c(N(C)C)n1 | 102.0 | . | -6.8
COc1ccc(NC(=O)NC(C)c2c(-n3cccc3)sc3c2CCN(C)C3)c(OC)c1 (stereo not given) | 106.0 | . | .
CCOc1nc2cnccc2n(Cc2ccccc2C#N)c1=O | 99.0 | 11.2 | -3.8
CCc1ccc2c(c1)S(=O)(=O)C(C(F)(F)F)CO2 (stereo not given) | 84.0* | . | 4.1
Cc1nc2ccccc2c(=O)n1-c1ccc(C(=O)NC2(C)CCS(=O)(=O)C2)cc1 (stereo not given) | 102.0 | -3.0 | -33.6
COc1cccc(-c2nnc(SCC(=O)N3CCCCC3)o2)c1 | 104.0 | . | .
O=c1[nH]c(=S)[nH]nc1-c1ccc(F)c(F)c1 | 98.0 | 100.5* | -15.9
CC(CO)(CO)NC(=S)Nc1ccc(F)c(Cl)c1 | 107.0 | 55.4* | 0.4
Nc1c(C(=O)NCc2cccs2)c2nc3ccccc3nc2n1-c1ccc2c(c1)OCO2 | . | -129.2 | -11.1
CO/N=C/C1=C(Sc2nc3ccccc3s2)CCCC1 | 102.0 | 0.1 | -8.8
CC(Sc1ccccc1)C(=O)NCc1ccco1 (stereo not given) | 102.0 | 9.7 | -4.1
COc1ccc(NC(=O)c2sc(=S)n3c2[nH]c(=O)c2ccccc23)cc1 | 102.0 | 94.4* | -48.1
COC(=O)c1ccc(N=C2SC(C(=O)O)CC(=O)N2C)cc1 (stereo not given) | 104.0 | . | -10.6
O=C1C=CC(=O)C(c2ccc(Br)cc2)=C1 | 105.0 | 65.5 | -14.2
CCN(CC)c1ccc(NC(=O)COC(=O)Cc2ccc(Cl)cc2)cc1 | 101.0 | -10.2 | .
COc1ccc(C(=S)N2CCCC2)cc1OC | 101.0 | 6.2 | 1.3
O=C(/C=C/S(=O)(=O)c1ccc(Cl)cc1)c1ccc(F)cc1 | 98.0 | 98.3* | 9.2
COc1cccc(NC(=O)Cn2c(=O)n(CC(=O)NCCc3ccccc3)c(=O)c3sccc32)c1 | 105.0 | . | .
SMILES | Polio RdRp inh | MbtI inh | MenB inh
CN1C(=O)C2(C(C#N)=C(N)Oc3cc(O)ccc32)c2ccccc21 (stereo not given) | 103.0 | -14.9 | -23.2
CC(C)c1ccc(S(=O)(=O)/N=C2/C=C(Sc3ncn[nH]3)C(=O)c3ccccc32)cc1 | 66.0* | 88.3 | 7.8
Cc1ccc(S(=O)(=O)/N=C2/C=C(Sc3ncn[nH]3)C(=O)c3ccccc32)cc1 | . | 87.7* | .
CCCNC(=O)CCc1nc(-c2ccccc2C)no1 | 103.0 | 18.0 | 14.3
CN(C)CCCNC1=CC(=O)OC12CCCCC2 | 103.0 | -5.7 | 6.3
O=C(O)c1ccc(S(=O)(=O)Nc2ccc3oc(=O)sc3c2)cc1 | . | 77.9* | .
CCN(CC)C(=O)c1cc(-c2ccc(C)cc2)on1 | 100.0 | . | 5.0
Cc1ccc(C(=O)O)cc1-n1c(C)ccc1C | . | 51.0 | .
COC(=O)CN1C(=O)CSc2ccc(S(=O)(=O)Nc3ccc(F)c(Cl)c3)cc21 | 109.0 | . | .
CCCCn1c(NN)nc2sc3c(c2c1=O)CCCC3 | 105.0 | -7.2 | -32.1
CN(C)S(=O)(=O)c1ccc(C(=O)Oc2cc(Cl)c[nH]c2=O)cc1 | 92.0 | -8.8 | -19.5
O=C(Oc1nsnc1N1CCOCC1)N1CCCCC1 | 101.0 | 6.8 | 8.2
COc1cc(C2Nc3c(C)cc(C)cc3-c3cc(C)nn32)cc(OC)c1O (stereo not given) | 101.0 | . | .
COc1ccc(N2CCN(C(=NCCc3ccccc3)Nc3ccc(C(=O)O)cc3)CC2)cc1 | 100.0 | -3.6 | 6.3
CCCCCOc1ccc(C(=O)/C=C/C(=O)O)cc1 | 96.0 | 63.5* | 17.7
Cc1cc(C)nc(N2CCNCC2)n1 | 102.0 | 57.6 | 12.4
Cc1ccc(-c2csc(/C(C#N)=C/c3ccccc3Cl)n2)cc1 | 107.0 | . | .
CCN(CC)c1ccc2c(COC(C)=O)cc(=O)oc2c1 | 102.0 | -286.4 | -152.6
CC(=O)N1CCc2ccccc2C1 | 103.0 | . | 4.8
COc1ccc(CCNC(=O)c2cc(C)no2)cc1OC | 100.0 | -10.4 | -2.8
O=C(CSc1nnc(CN2CCCC2)n1Cc1ccccc1)Nc1ccccc1 | 100.0 | 11.1 | -17.9
Cc1cc(NC(=O)CSC2=Nc3ccccc3CS2)no1 | 102.0 | -0.1 | -2.9
CCN(CC)C(=S)C(=O)Nc1cc(C(F)(F)F)cc(C(F)(F)F)c1 | 86.0* | . | -26.4
O=C(/C=C/c1ccco1)/C=C/c1ccco1 | 80.0* | 26.2 | -44.4
Cn1nc(C(=O)N2CCN(c3ccc(Cl)cc3)CC2)c2c1-c1ccccc1SC2 | 110.0 | . | .
Cc1ccccc1CSCc1nc2ccccc2c(=O)n1CC#N | 104.0 | -8.7 | -16.0
S=C(NCCCn1ccnc1)Nc1ccccc1 | 23.0* | 4.9 | -8.1
CCCCNC(=O)c1ccc(F)cc1Cl | 101.0 | -8.9 | 12.6
